PLK1 PBD inh – blocks phosphopeptide binding to human PLK1 polo-box domain | P53350 | actives 2.8% (n = 360,000) | Plk1 PBD binding of FITC phosphopeptide, fluorescence polarization | AID 720504 | Potency, µM, without a hit: max response, negative = inhibition, hits mostly inhibitors; also: series mostly up to about 57 µM; % is scaled to controls: 0 for no effect and ±100 for the full control effect; nearly all actives have a fitted effect of over 65% in size
Target sequence (P53350 whole entry, looked up, the tested form may be a part): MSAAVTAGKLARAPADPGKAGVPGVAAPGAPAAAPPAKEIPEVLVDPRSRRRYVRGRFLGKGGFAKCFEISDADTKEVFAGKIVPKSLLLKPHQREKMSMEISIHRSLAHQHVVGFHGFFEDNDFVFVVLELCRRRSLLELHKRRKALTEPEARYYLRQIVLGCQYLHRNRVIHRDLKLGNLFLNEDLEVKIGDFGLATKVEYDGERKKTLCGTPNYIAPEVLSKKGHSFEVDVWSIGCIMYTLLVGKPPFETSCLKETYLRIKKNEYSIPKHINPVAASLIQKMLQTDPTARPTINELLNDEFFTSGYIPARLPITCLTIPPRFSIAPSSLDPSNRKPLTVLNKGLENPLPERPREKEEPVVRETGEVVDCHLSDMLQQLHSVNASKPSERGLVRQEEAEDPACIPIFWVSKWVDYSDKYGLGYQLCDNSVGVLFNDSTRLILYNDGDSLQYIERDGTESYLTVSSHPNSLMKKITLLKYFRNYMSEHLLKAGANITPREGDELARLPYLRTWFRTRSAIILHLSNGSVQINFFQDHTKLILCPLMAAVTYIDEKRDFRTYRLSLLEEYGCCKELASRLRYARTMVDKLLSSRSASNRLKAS
BAZ2B inh – inhibitors of human BAZ2B bromodomain; Potency, µM (top dose mostly 114 µM), inactives show at the highest dose activity change, negative = inhibition, usual class: inhibitors; AID 504333; AlphaScreen BAZ2B-H3K14Ac peptide displacement; actives 4.4% (n = 360,000); also: % is scaled to controls: 0 for no effect and ±100 for the full control effect; nearly all actives have a fitted effect of over 60% in size
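Multi-concentration screen (max 110 uM) measuring displacement of acetylated histone H3 peptide from BAZ2B by AlphaScreen, using 50 nM protein, 50 nM peptide and 10 ug/mL streptavidin donor plus Ni-chelate acceptor beads.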
L3MBTL1 inh-1 – L3MBTL1 (human) inhibition; Q9Y468; AlphaScreen L3MBTL1–H3K9me1 peptide binding; Potency, µM (series often up to 57.1 µM), inactives show top-dose activity, negative = inhibition, most hits filed as inhibitors; actives 0.66% (n = 230,000); AID 485360; also: % is scaled to controls: 0 for no effect and ±100 for the full control effect; nearly all actives have a fitted effect of over 60% in size
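L3MBTL1 50 nM + b-AHA-H3(1-15)K9me1 75 nM, 30 min RT; compound added, 30 min RT; streptavidin donor/Ni-chelate acceptor beads 10 ug/mL each final, 30 min RT dark; AlphaScreen read.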
JMJD2A Tudor – blocks the human JMJD2A Tudor domain | O75164 | AlphaScreen JMJD2A-Tudor / H3K4me3 peptide binding | Potency, µM (series often up to 114 µM), without a hit: at the highest dose activity change, negative = inhibition, actives largely listed as inhibitors | actives 4.4% (n = 390,000); also: % is scaled to controls: 0 for no effect and ±100 for the full control effect; nearly all actives have a fitted effect of over 50% in size
VDR inh – inhibitors of human vitamin D receptor; P11473; Potency, µM, inactives show max response, negative = inhibition, usual class: inhibitors; VDR-SRC2-3 peptide fluorescence polarization, 2 h; actives 0.93% (n = 400,000); AID 504847; also: % is scaled to controls: 0 for no effect and ±100 for the full control effect
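Fluorescence polarization assay measuring small-molecule disruption of VDR binding to the coregulator peptide SRC2-3. Compounds were pin-transferred (23 nl) into the reagent mix and incubated 2 h at room temperature before reading.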
HP1b chromo inh – blocks HP1-beta chromodomain binding to methylated histone tails; actives 0.56% (n = 390,000); AlphaScreen HP1-beta / biotin-H3K9me3 peptide binding; Potency, µM (titrated, usually from 114 µM), for the others: top-dose activity change, negative = inhibition, most hits filed as inhibitors; P83916; AID 540317; also: nearly all actives have a fitted effect of over 70% in size
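HP1-beta protein (50 nM final) preincubated 30 min at room temperature with biotinylated H3(1-18)K9me3 peptide (50 nM) in PBS pH 7.4, 0.01% Tween-20, then compound added for 30 min. AlphaScreen streptavidin donor/nickel chelate acceptor beads (10 ug/mL final), 30 min dark, luminescence read.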
L3MBTL1 inh-2 – validation of human L3MBTL1 methyl-lysine binding inhibitors. shares compounds with L3MBTL1 inh-1. L3MBTL1 methyl-lysine binding inhibition, biochemical qHTS. AID 540279. Potency, µM, usual class: inhibitors. actives 91% (n = 500); also: nearly all actives have a fitted effect of over 70% in size
L3MBTL1 ctr – counter-screen for L3MBTL1 inhibitors: AlphaScreen signal interference; shares compounds with L3MBTL1 inh-1; AlphaScreen counterscreen, signal inhibition; Potency, µM (highest dose often 57.1 µM), for inactives: at the top dose activity change, negative = inhibition, most hits filed as inhibitors; 500 tested, under 10 active; AID 602224; also: 0% is about no effect
* marks the source's active call; other numbers are inactive results; u = inconclusive; x = no result shown; [ ] = dose if it differs, or a comment. A selection: hits, their analogues and other compounds. The true share with any hit is near 6.9%. Calls follow the shape of the dose curve; as a rule, active = well fitted curve in the direction sought with a large enough effect; inconclusive = small, poorly fitted or top-dose-only effect, or another doubt; inactive = no such curve, though single readings can be large; an effect the other way counts as inactive or inconclusive. Potency is read from the fitted curve at half-maximal effect.

SMILES	PLK1 PBD inh	BAZ2B inh	L3MBTL1 inh-1	JMJD2A Tudor	VDR inh	HP1b chromo inh	L3MBTL1 inh-2	L3MBTL1 ctr
CCOC(=O)c1c(NC(=O)c2cc(-c3ccc(OC)c(OC)c3)on2)sc2c1CCCC2	x	11%	x	0%	u	51%	x	x
COc1ccc(N=C2NC(=O)/C(=C/C=C/c3ccccc3)S2)cc1	-5%	-14%	x	-10%	5%	13%	x	x
O=C(O)CCCN1C(=O)/C(=C\c2ccc(-c3nc4ccccc4s3)o2)SC1=S	11µM*	7.9µM*	3.5µM*	-32%[11.4 µM]	u	18µM*	4.2*	u
CCOC(=O)N1CCN(C(=O)CCCn2c(=S)[nH]c3ccccc3c2=O)CC1	-13%	u	x	u	-1%	39%	x	x
O=C(Cn1c(=O)n(Cc2ccco2)c(=O)c2c3c(sc21)CCCCC3)c1ccccc1	-20%	-35%	35µM*	u	-5%	2%	3.8*	-24%
CN(c1ccccc1)c1ccc(/C=C(\CCC(=O)O)c2nc3ccccc3s2)cc1[N+](=O)[O-]	24µM*	11µM*	28µM*	45µM*	-13%	u	24*	u
O=C(CSc1ncccc1-c1nc2ccccc2[nH]1)NCc1ccco1	19µM*	56µM*	35µM*	35µM*	u	u	21*	u
N#C/C(=C\c1ccc(C(=O)O)cc1)c1nc2sc3c(c2c(=O)[nH]1)CCCC3	u	45µM*	22µM*	u	-5%	-33%	11*	-24%
CCC(=O)NNC(=S)NC(=O)c1ccc(C)cc1	u	14%	22%	u	-3%	24%	x	x
COc1ccc(S(=O)(=O)N(CC(=O)Nc2cccc(C)c2)c2ccc(C)cc2)cc1OC	x	-9%	x	-14%	31%	42%	x	x
Cc1ccc(N=C2NC(=O)S/C2=C\c2ccco2)cc1	-20%	63µM*	25µM*	18µM*	5%	1%	12*	7%
COC(=O)c1ccc(N2NC(=O)/C(=C/c3ccc(-c4ccc(Cl)c(C(=O)O)c4)o3)C2=O)cc1	17µM*	50µM*	6.3µM*	56µM*	79µM*	u	1.7*	-17%
COc1ccc2c(c1)c(=O)oc1c(C)c(OCc3cc(C(=O)O)oc3C)ccc12	u	u	35µM*	28µM*	-3%	u	11*	4%
CC(=O)Oc1ccc2c(=O)c(Oc3ccccc3)coc2c1OC(C)=O	u	50µM*	14µM*	u	-4%	-12%	9.5*	9%
CC1CCN(C(=O)C2CCCN2S(=O)(=O)c2ccc(Cl)cc2)CC1 (stereo not drawn)	-2%	-19%	x	-8%	-9%	33%	x	x
Cc1ccccc1C(c1c(C)n(C)n(-c2ccccc2)c1=O)c1c(C)n(C)n(-c2ccccc2)c1=O	x	1%	x	-4%	6%	42%	x	x
O=C(/C=C/c1ccco1)Nc1scc(-c2ccccc2)c1C(=O)O	u	-29%	25µM*	-32%	-15%	u	2.7*	-29%
COc1cc2c(-c3ccc(C)cc3)nc3c(c(C)nn3-c3ccccc3)c2cc1OC	x	0%	x	8%	-15%	48%	x	x
Cc1c(C(=O)OCC2CCCO2)[nH]c2c1C(=O)CC(c1ccco1)C2 (stereo not drawn)	u	22µM*	14µM*	u	-11%	u	6*	-2%
O=C1NC(=O)/C(=C/c2ccc(-c3cc(C(=O)O)ccc3Cl)o2)S1	u	-12%	7.1µM*	-19%	-21%	15%	8.4*	-6%
COc1cc(/C=C2\SC(=Nc3ccc(Cl)c(C(=O)O)c3)NC2=O)c(Br)c(Br)c1O	71%	45µM*	32µM*	79µM*	u	u	3*	u
C=CCn1c(SCC(=O)c2ccc(O)c(O)c2)nnc1-c1ccc(OC)cc1	-18%	-19%	8.9µM*	u	-7%	4%	13*	0%
COC(=O)NC1CCS(=O)(=O)C1 (stereo not drawn)	0%	-6%	6%	-14%	11%	4%	x	x
O=C1NN(c2ccccc2)C(=O)/C1=C/c1ccc(-c2ccc(C(=O)O)cc2)o1	21µM*	50µM*	13µM*	56µM*	u	u	3*	u
O=S1(=O)Nc2c(ccc3cccnc23)-c2ccccc21	-7%	6.3µM*	11µM*	5.6µM*	-9%	29%	3*	9.5µM*
SMILES	PLK1 PBD inh	BAZ2B inh	L3MBTL1 inh-1	JMJD2A Tudor	VDR inh	HP1b chromo inh	L3MBTL1 inh-2	L3MBTL1 ctr
Oc1c(CN2CCN(c3ccccn3)CC2)cc(Cl)c2cccnc12	-2%	14µM*	4.5µM*	32µM*	12%	-15%	21*	-95%
CCC(=O)/C=C1/Sc2ccc(OC)cc2N1CC	u	7%[57.1 µM]	-3%	-16%	0%	35%	x	x
Cc1c(NC(=O)C(F)(F)F)ccc2nc3c(=O)n(C)c(=O)n(C)c3nc12	x	-5%	x	-18%	-3%	21%	x	x
COc1ccc(N2Cc3cccc(C(=O)NC(C)CCc4ccco4)c3C2=O)cc1 (stereo not drawn)	u	35µM*	14µM*	45µM*	u	u	2.7*	9%
N#Cc1ccc(Oc2ccc(S(=O)(=O)N3CCOCC3)cn2)cc1	-1%	7%	2%	-6%	18%	26%	x	x
COC(=O)/C=C1\C(=O)N(c2nc3ccc(OC)cc3s2)C(=S)N1c1ccc(F)cc1	x	5%	3%	x	x	x	x	x
COc1ccc(S(=O)(=O)/N=C2/NC(=O)/C(=C/c3ccco3)S2)cc1	-27%	u	35µM*	u	1%	12%	19*	-1%
Cc1ccc(/C=C/C(=O)NCc2ccccn2)o1	u	45µM*	32µM*	50µM*	-1%	u	7.5*	-4%
O=C(Oc1c(CN2CCOCC2)cc(Cl)c2cccnc12)c1ccccc1Cl	-2%	11µM*	14µM*	50µM*	-5%	34%	27*	-16%
Cc1cc(C(=O)COC(=O)c2cc(Cl)c(O)c(Cl)c2)c(C)n1C	u	50µM*	28µM*	50µM*	-5%	u	4.7*	u
NC(=O)c1ccc(NC(=O)COC(=O)/C=C/c2ccc(Br)o2)cc1	-24%	x	14µM*	20µM*	2%	u	6.7*	-4%
